“And” between values parts separate entries of the source, which are not always exact repeats. Identical values can stand only once. Records with an inconclusive call do not appear. The source made the active and inactive calls. Unless noted, calls come from the whole dose curve; as a rule, active = well fitted curve in the direction sought with a large enough effect; inconclusive = small, poorly fitted or top-dose-only effect, or another doubt; inactive = no such curve, though single readings can be large; an effect the other way counts as inactive or inconclusive.

Here are results for eight compounds from PubChem BioAssay (NCATS).

Assay [1] deals with Thioredoxin reductase 1, cytoplasmic (Rattus norvegicus) (UniProt O89049). As to the kind of experiment: qHTS Assay for Inhibitors of Mammalian Selenoprotein Thioredoxin Reductase 1 (TrxR1) (AID 488773).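 Note: drop in NADPH fluorescence over an 8 min run after selenite addition; series mostly up to about 57 µM; % is set by controls: 0 for no effect and ±100 for the full control effect; nearly all actives have a fitted effect of over 40% in size.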 The conditions noted are these: Potency: inhibition. The method in brief:
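Inhibition is scored from the loss of NADPH fluorescence between first and last reads of an 8-min kinetic run. Selenite (400 uM) was the substrate, added after 15 min compound preincubation at room temperature.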

The target in assay [2] is Flap endonuclease 1 (Homo sapiens) (UniProt P39748). In words: qHTS Validation Assay for the Inhibitors of Human Flap endonuclease 1 (FEN1) (AID 488816). Note: potency is the fitted concentration of half-maximal effect. The method in brief: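 Steps: add FEN1 (10 nM reagent) or buffer only; pin compounds; hold 15 min at room temperature; start with substrate, 50 nM final; read at 0 and 15 min; correct, normalize and fit a four-parameter Hill curve.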

Assay [3] deals with M-phase phosphoprotein 8 (Homo sapiens) (UniProt Q99549). As to the kind of experiment: qHTS Validation Assay for Inhibitors for MPP8 Chromodomain Interactions with Methylated Histone Tails (AID 488949). Note: nearly all actives have a fitted effect of over 55% in size. Note: potency is the fitted concentration of half-maximal effect. The method, boiled down:
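50 nM MPP8 + 50 nM b-H3K9me3 peptide, PBS pH 7.4/0.01% Tween-20, 30 min RT; + cpd 30 min RT; + AlphaScreen donor/Ni-chelate acceptor beads 10 ug/mL final, 30 min dark; luminescence read.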

The target in assay [4] is Chromobox protein homolog 1 (Homo sapiens) (UniProt P83916). As to the kind of experiment: qHTS Validation Assay for Inhibitors of HP1-beta Chromodomain Interactions with Methylated Histone Tails (AID 488953). Note: nearly all actives have a fitted effect of over 50% in size. Note: potency is the fitted concentration of half-maximal effect. The method, boiled down: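 AlphaScreen proximity signal from streptavidin donor and nickel chelate acceptor beads (final 10 ug/mL) after 30 min dark incubation. Compounds had 30 min at room temperature with preformed complex of 50 nM HP1-beta and 50 nM b-H3(1-18)K9me3 in PBS pH 7.4 with 0.01% Tween-20.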

In assay [5] the target is Methanococcus maripaludis chaperonin (MmCpn) (UniProt Q6LX38). In words: High-Throughput Screening for Modulators of Cytosolic Chaperonin Activity: MmCpn Primary Screen (AID 488978).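 Note: 50 nM MmCpn enzyme hydrolysing 30 µM ATP at 37 °C; 0% is about no effect.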 The method, boiled down:
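Steps: chaperonin 50 nM final; add compound, 5 min RT; start with ATP, 30 uM final; hold 10 min at 37C; add ADP Transcreener HTRF reagent, 5 min; read ex 320, em 590 and 665 nm.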

Assay [6] deals with D(1A) dopamine receptor (Homo sapiens) (UniProt P21728). In words: HTS Assay for Allosteric Agonists of the Human D1 Dopamine Receptor: Primary Screen for Agonists (AID 488981). For activation: 0% is about no effect. Note: potency is the fitted concentration of half-maximal effect. The method, boiled down: (§1)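 Tetracycline-induced HEK293 T-REx cells force-coupled to calcium signalling were incubated overnight at 30 C and dye-loaded at room temperature. Calcium flux over 180 s after compound addition flagged agonists; a further 180 s read after EC20 dopamine flagged potentiators.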

Assay [7] has the same target. In words: HTS Assay for Allosteric Agonists of the Human D1 Dopamine Receptor: Primary Screen for Potentiators (AID 488982). Note: 0% is about no effect. The method in brief: as §1
Assay [8] shares this target. In words: HTS Assay for Allosteric Agonists of the Human D1 Dopamine Receptor: Primary Screen for Antagonists (AID 488983).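 Note: calcium flux response to an EC80 dopamine challenge measured with no-wash dye; nearly all actives have a fitted effect of over 65% in size.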 Note: potency is the fitted concentration of half-maximal effect. The method, boiled down: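 Calcium-flux read-out in inducible HEK293 T-REx cells expressing D1, dye-loaded 30–90 min at room temperature. Kinetic reads: 180 s after compound (agonist phase), then 180 s after an EC80 dopamine challenge.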
A short description of assay [9]: Validation screen for small molecules that induce genotoxicity in human embryonic kidney (HEK293T) cells expressing luciferase-tagged ELG1 (AID 493106). Note: 0% is about no effect. The method in brief:
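ELG1-luciferase reporter readout (ONE-Glo, 30 min, room temperature) after 16 hr compound treatment at 37 °C of HEK293T cells at 2,000 per well. Rising luminescence flags genotoxic stress.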

The target of assay [10] is ATPase family AAA domain-containing protein 5 (Homo sapiens) (UniProt Q96QE3). As to the kind of experiment: Validation screen for small molecules that inhibit ELG1-dependent DNA repair in human embryonic kidney (HEK293T) cells expressing luciferase-tagged ELG1 (AID 493107).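 Note: series mostly up to about 46 µM; % is set by controls: 0 for no effect and ±100 for the full control effect; inhibitors lower the ELG1-luciferase luminescence signal; nearly all actives have a fitted effect of over 70% in size.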 The method, boiled down:
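Luciferase read-out, ONE-Glo, 30 min at room temperature, follows 16 h co-exposure at 37 C of compound and the DNA-damaging agent 5-fluorouridine. Cells: HEK293T with ELG1-luciferase fusion, 2,000 per well, DMSO as vehicle.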

A short description of assay [11]: Nrf2 qHTS screen for inhibitors: Validation (AID 493153; active = well fitted inhibition curve with a large enough effect in the main read-out, with a control signal flat, not every such curve was filed as active; note: potency is the fitted concentration of half-maximal effect). The settings on record: Potency: luciferase luminescence; viability change: measured here: cytotoxicity max response. The method, boiled down: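 Concentration-response on A549 ARE_Fluc reporter cells exposed 18-24 h at 37 C, 5% CO2. Cytotoxicity read first by CellTiter-Fluor fluorescence (Ex 405/Em 525), then Nrf2 inhibition by BugLite luminescence after 15 min.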

Assay [12] has as its target Transient receptor potential cation channel subfamily V member 1 (Homo sapiens) (UniProt Q8NER1). As to the kind of experiment: HTS Assay for Compounds that Act as Enhancers of the Vanilloid Receptor 1 (AID 488979). Note: 0% is about no effect. The method, boiled down: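 TRPV1-expressing cells loaded with Fluo-8 calcium dye; compounds added and calcium influx read kinetically for 3 min (agonist phase), then capsaicin at EC20 added and read 2 min more for enhancement. Fluorescence ex 480/em 520 nm.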

In assay [13] the target is Thyrotropin receptor (Homo sapiens) (UniProt P16473). As to the kind of experiment: qHTS Assay for Antagonists of the Thyroid Stimulating Hormone Receptor (AID 488980). Note: series mostly up to about 58 µM; 0% is about no effect. The method in brief: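 Readout is cAMP by HTRF competition between cellular cAMP and cAMP-d2 for a cryptate-labelled antibody. Antagonism was assessed in TSHR-transfected HEK293 cells stimulated with 4 nM TSH (EC80, final) in the presence of RO 20-1724.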

Assay [14] addresses Thyrotropin-releasing hormone receptor (Homo sapiens) (UniProt P34981). In words: qHTS for Small Molecule Agonists and Allosteric Enhancers of Human TRH Receptor: Validation Screen for Agonists (AID 493127;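 active = calcium activation more than 3 SD above the typical response in the agonist read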;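 note: intracellular calcium rise by fluo-8 fluorescence before TRH EC20 addition; 0% is about no effect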). The conditions noted are these: TRH receptor agonist cell assay; at 2 µM; stronger effect = higher value. The method, boiled down: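 Compound-evoked intracellular calcium release in fluo-8-loaded TRHR cells, read kinetically on FDSS (Ex 480/Em 530, 1 s/cycle) after 23 nL pintool transfer. Agonist phase preceded 10 nM TRH EC20 addition.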

In assay [15] the target is Galactokinase (Homo sapiens) (UniProt P51570). In words: qHTS Validation Assay for Inhibitors of Human Galactokinase (GALK) (AID 493189). Note: 0% is about no effect. The method in brief:
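5 nM GALK / 100 uM galactose / 35 uM ATP, 20 mM HEPES pH8.0, 5 mM MgCl2, 60 mM NaCl, 1 mM DTT, 0.01% BSA (final). RT 1 h; Kinase-Glo Plus luminescence.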

The nature of assay [16]: Validation screen for small molecules that induce DNA re-replication in SW480 colon adenocarcinoma cells (AID 504364). Note: 0% is about no effect. The method, boiled down: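 Image-based DNA content read-out: Hoechst stain 40 min, total nuclear fluorescence intensity (ex 405 nm, em 500-530 nm) after 48 h compound exposure of 250 SW480 cells/well at 37 C, 5% CO2, versus DMSO vehicle.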
Assay [17] has as its target Thioredoxin reductase 1, cytoplasmic (Rattus norvegicus) (UniProt O89049). As to the kind of experiment: qHTS Assay for Substrates of Mammalian Selenoprotein Thioredoxin Reductase 1 (TrxR1) (AID 488772).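 Note: series mostly up to about 57 µM; 0% is about no effect; a drop in NADPH fluorescence below the no-compound background marks a TrxR1 substrate.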 The method in brief:
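In this dual-purpose format, potential substrates are identified from the first fluorescence read after selenite addition, not from the 8-minute delta. Rat enzyme is preincubated with NADPH and then with compound at ~22 deg C.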

Assay [18] is described as follows: qHTS for Inhibitors of Cell Surface uPA Generation: Validation Assay (AID 493164).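 Note: RAW 264.7 macrophage cells exposed to compound for 18 h; 0% is about no effect.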 The method in brief:
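ATP-Lite luminescence read-out: ATP remains high when uPA activity-dependent LF translocation into the cytoplasm is blocked. RAW 264.7 cells, 18 h compound exposure at 37 C; 7-point titration, 2.45 nM to 38.3 uM final.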

Chain of ATPase family AAA domain-containing protein 5 (Homo sapiens) (Q96QE3 whole entry, looked up, the tested form may be a part): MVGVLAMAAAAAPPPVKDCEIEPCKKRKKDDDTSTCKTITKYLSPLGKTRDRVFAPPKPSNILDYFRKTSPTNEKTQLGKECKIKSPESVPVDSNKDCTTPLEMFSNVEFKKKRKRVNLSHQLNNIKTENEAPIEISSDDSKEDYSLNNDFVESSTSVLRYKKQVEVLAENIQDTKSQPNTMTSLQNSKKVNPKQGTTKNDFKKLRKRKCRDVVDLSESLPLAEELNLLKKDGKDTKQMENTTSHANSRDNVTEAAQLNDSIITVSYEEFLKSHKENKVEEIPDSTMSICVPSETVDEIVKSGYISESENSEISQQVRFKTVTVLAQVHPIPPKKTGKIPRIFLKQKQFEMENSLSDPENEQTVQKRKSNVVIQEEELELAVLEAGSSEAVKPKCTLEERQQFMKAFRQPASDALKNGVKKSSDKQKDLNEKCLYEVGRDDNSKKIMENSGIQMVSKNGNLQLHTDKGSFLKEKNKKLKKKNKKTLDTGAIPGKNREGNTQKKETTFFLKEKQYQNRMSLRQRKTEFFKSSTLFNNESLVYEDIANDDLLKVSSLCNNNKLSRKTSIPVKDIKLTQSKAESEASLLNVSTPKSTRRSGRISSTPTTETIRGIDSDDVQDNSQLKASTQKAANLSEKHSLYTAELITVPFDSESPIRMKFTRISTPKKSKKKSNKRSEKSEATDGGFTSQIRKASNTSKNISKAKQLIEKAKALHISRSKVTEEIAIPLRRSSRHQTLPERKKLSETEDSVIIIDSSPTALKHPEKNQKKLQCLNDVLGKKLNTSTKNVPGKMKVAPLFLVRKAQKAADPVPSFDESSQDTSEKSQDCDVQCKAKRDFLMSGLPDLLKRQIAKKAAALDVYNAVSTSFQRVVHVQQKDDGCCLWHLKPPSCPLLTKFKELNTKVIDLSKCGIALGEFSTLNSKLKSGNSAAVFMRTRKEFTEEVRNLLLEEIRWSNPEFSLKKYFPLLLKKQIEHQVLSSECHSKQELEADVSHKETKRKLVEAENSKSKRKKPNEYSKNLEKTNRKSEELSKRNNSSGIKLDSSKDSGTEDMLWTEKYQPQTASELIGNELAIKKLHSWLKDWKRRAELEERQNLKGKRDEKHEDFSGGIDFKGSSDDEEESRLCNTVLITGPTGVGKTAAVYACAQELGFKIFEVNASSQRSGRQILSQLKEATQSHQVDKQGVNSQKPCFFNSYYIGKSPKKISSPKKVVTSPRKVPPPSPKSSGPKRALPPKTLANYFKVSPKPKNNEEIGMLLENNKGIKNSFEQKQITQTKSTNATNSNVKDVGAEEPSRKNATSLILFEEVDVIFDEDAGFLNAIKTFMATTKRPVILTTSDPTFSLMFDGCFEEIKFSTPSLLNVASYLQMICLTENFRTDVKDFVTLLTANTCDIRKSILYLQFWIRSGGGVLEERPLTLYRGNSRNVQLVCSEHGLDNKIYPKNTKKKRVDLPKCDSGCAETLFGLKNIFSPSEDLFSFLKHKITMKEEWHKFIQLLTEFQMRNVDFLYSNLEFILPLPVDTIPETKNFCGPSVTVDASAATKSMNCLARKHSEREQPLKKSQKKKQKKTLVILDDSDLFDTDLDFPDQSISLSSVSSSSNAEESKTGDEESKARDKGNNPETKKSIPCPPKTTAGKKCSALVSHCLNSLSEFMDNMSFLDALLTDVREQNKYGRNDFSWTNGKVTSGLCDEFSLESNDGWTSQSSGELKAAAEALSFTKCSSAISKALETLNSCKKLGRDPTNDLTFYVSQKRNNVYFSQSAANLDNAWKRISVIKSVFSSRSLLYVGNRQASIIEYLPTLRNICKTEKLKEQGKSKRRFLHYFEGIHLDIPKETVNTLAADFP
Chain of Methanococcus maripaludis chaperonin (MmCpn) (Q6LX38 1-543): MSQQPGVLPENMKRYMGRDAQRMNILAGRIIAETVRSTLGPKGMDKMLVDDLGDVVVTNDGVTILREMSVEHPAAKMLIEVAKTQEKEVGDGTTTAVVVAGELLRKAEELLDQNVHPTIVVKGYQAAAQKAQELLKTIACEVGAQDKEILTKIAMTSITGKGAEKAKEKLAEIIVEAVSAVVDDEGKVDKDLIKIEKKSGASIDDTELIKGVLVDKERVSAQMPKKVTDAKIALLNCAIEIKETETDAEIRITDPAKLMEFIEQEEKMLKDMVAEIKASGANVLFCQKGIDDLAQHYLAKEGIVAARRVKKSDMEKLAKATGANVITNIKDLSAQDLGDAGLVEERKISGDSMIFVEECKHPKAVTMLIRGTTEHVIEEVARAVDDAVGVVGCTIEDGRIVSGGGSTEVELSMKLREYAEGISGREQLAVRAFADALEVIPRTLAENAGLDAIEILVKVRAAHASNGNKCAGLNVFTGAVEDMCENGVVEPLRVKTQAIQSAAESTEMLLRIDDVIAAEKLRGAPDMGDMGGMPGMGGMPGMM
Chain of Thyrotropin-releasing hormone receptor (Homo sapiens) (P34981 whole entry, looked up): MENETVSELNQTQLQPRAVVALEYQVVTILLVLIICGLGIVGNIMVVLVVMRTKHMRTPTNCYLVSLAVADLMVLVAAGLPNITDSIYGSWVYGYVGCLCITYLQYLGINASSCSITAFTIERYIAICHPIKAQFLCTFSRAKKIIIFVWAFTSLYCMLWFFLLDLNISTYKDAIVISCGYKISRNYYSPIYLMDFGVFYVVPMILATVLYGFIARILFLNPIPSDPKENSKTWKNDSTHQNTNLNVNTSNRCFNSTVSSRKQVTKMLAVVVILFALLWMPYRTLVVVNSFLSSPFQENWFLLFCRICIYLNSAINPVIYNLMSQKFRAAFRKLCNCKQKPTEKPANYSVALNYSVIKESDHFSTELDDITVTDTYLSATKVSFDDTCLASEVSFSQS
Chain of M-phase phosphoprotein 8 (Homo sapiens) (Q99549 whole entry, looked up): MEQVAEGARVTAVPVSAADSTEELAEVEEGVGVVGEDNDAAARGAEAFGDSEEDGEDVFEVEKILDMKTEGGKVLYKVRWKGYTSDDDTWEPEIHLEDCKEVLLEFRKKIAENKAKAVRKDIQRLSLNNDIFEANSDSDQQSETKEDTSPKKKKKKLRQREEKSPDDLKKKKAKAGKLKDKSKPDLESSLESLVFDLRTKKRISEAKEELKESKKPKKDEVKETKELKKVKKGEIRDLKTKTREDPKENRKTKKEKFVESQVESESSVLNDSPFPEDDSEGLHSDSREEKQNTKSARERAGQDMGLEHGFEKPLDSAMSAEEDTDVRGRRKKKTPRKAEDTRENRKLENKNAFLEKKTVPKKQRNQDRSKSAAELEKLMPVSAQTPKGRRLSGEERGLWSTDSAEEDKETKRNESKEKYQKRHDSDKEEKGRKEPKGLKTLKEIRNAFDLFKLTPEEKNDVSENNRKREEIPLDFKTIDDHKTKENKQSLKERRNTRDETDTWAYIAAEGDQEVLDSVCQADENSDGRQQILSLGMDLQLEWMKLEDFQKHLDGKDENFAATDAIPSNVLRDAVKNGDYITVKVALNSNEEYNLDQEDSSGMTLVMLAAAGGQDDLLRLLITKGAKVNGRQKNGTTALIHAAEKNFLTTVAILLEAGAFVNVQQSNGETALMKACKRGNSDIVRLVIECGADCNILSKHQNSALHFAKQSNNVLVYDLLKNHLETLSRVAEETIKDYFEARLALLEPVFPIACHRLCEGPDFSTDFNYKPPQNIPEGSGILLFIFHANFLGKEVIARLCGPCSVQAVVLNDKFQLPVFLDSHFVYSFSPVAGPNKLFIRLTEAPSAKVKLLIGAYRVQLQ
Chain of Thioredoxin reductase 1, cytoplasmic (Rattus norvegicus) (O89049 whole entry, looked up): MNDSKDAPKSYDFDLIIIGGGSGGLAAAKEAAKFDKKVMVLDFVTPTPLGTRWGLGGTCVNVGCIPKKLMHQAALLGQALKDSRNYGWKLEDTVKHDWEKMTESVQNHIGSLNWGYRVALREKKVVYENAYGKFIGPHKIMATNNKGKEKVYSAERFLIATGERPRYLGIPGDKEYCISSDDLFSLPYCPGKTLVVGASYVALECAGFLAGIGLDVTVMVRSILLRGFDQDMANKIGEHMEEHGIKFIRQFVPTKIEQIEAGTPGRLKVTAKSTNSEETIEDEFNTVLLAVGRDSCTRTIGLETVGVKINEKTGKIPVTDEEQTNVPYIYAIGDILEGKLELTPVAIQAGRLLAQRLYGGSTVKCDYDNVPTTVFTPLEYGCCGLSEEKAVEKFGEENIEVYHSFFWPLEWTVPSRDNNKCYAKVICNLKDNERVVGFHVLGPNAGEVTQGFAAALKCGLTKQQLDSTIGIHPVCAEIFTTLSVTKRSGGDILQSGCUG
Chain of D(1A) dopamine receptor (Homo sapiens) (P21728 whole entry, looked up): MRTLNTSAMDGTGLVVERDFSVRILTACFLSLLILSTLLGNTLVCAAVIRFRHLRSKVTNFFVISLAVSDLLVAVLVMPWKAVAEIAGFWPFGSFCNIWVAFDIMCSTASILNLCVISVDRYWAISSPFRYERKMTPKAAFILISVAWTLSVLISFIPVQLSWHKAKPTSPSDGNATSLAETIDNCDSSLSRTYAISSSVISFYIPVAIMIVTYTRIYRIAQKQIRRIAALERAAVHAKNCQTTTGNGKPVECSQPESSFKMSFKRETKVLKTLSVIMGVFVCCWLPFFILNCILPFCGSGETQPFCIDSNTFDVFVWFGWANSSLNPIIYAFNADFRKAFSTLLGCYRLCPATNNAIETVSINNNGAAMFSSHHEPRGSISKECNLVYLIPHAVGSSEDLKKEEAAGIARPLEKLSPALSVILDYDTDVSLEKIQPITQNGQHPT
Chain of Flap endonuclease 1 (Homo sapiens) (P39748 whole entry, looked up): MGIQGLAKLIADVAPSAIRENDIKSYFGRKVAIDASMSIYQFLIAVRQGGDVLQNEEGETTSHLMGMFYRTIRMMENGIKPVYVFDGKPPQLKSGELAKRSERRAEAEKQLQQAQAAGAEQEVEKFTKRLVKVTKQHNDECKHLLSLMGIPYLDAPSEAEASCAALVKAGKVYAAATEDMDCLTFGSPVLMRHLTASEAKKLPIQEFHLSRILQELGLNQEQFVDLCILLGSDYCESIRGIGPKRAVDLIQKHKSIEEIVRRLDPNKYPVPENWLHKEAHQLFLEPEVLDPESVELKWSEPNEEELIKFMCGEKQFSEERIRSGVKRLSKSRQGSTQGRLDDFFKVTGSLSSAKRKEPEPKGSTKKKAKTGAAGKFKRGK

With `C[N+](C)(C)CCOP(=O)(O)OP(=O)([O-])OC[C@H]1O[C@@H](n2ccc(N)nc2=O)[C@H](O)[C@@H]1O`, the Potency entry in assay [1], in assay [2], in assay [3], in [4], in assay [6] and in [7] was “inactive” in each case. Also, the Potency entry in assay [8], in [9], in [10] and in assay [11] was “inactive” throughout. In assay [5], the call was inactive. Further, in assay [11], the viability change was 2.92%.
For `NCCNC(=O)c1ncsc1-c1cccc(F)c1`, the Potency result in assay [1], in assay [2], in assay [3], in assay [4], in assay [6] and in assay [8] was “inactive” each time. For the same compound, the Potency entry in [9], in assay [10], in assay [11], in assay [15] and in assay [16] was “inactive” each time. In addition, the outcome in [5], in assay [12] and in [13] was inactive. Besides, the activation in [14] was -2.38% (inactive). The viability change in assay [11] was found to be 1.7%.
Regarding `C=C[C@H]1CN2CC[C@@H]1C[C@@H]2[C@@H](O)c1ccnc2ccc(OC)cc12`, the Potency entry in [17], in [4], in assay [6], in assay [7], in [8] and in assay [9] was “inactive” throughout. The Potency entry in assay [10] and in assay [11] was “inactive” throughout. The outcome in [5] and in assay [18] was inactive. In addition, the viability change in [11] is -1.39%.
As to `Nc1ncnc2c1ncn2[C@@H]1O[C@H](COP(=O)(O)OP(=O)(O)OP(=O)(O)OP(=O)(O)OC[C@@H]2O[C@H](n3cnc4c(N)ncnc43)[C@@H](O)[C@H]2O)[C@@H](O)[C@H]1O`, the Potency result in [1], in [2], in assay [3], in assay [4], in [9] and in assay [11] was “inactive” each time. Besides, the Potency in assay [6] is 562 nM (active). Moreover, the viability change in assay [11] turned out to be 2.98%. Also, the outcome in assay [18] was inactive.
Consider `O=C1NC(=O)/C(=C/c2ccc3nccnc3c2)S1`, for which the Potency result in assay [1], in assay [2], in [3], in [4], in assay [6] and in assay [7] was “inactive” throughout. The Potency result in assay [8] is “inactive”.
In the case of `N#C/C(=C\c1c[nH]c2ccccc12)C(=O)c1ccc(O)c(O)c1`, the Potency result in assay [1], in assay [6], in assay [7], in assay [8], in assay [9] and in assay [11] was “inactive” each time. For the same compound, the Potency is 4.23 µM (active) in assay [2]; 3.98 µM (active) and 8.44 µM (active) in assay [3]; 3.55 µM (active) in assay [4]. Also, the result in assay [5], in assay [12], in assay [13] and in assay [18] was inactive. In addition, in assay [14], the activation is 0.438% (inactive). In addition, in assay [11], the viability change is -8.11%.
With `Cc1ccc(C(=O)O[C@H](C(=O)O)[C@@H](OC(=O)c2ccc(C)cc2)C(=O)O)cc1` (tested in a mixture with another compound), the Potency entry in assay [17], in [3], in assay [4], in assay [6], in assay [7] and in [8] was “inactive” throughout. Further, the Potency result in assay [9], in assay [10], in assay [11] and in assay [16] was “inactive” in each case. Moreover, the compound was called inactive in assay [5] and in [12]. Further, in assay [14], the activation is 1.25% (inactive). For the same compound, the viability change in [11] was -3.95%.
As to `COc1ccccc1N1CCN(CCN(C(=O)c2ccc(I)cc2)c2ccccn2)CC1`, the Potency result in [1], in assay [2], in assay [3], in [6], in assay [7] and in assay [9] was “inactive” throughout. The outcome in assay [5] and in assay [18] was inactive. Besides, the Potency in assay [8] is 5.62 µM (active); in assay [11], 14.6 µM (active). The viability change in [11] was -4.45%.
